# PubChem BioAssay (EPA / NIEHS)
# Records with an inconclusive call do not appear. Active and inactive are the calls of the source. Rule for the calls: active = hit-call score of the fitted dose curve at least 0.9, where 1 is the maximum; inconclusive = response in the unintended direction; inactive = score below 0.9.
# Read-out: organic anion transporter (SLCO1B1), SLCO1B1 (gene 10599)
# Assay: CLD_SLCO1B1_24hr: CellzDirect (CLD) Gene Expression Assay for organic anion transporter (SLCO1B1) at 24 hours (AID 2283690)
# Experimental: CLD_24hr is a cell-based, multiplexed-readout assay that uses hepatocyte, a human liver primary cell, with measurements taken at 24 hours after chemical dosing in a 96-well plate.CLD_SLCO1B1_24hr is one of 16 assay component(s) measured or calculated from the CLD_24hr assay. It is designed to make measurements of mRNA induction, a form of inducible reporter, as detected with chemiluminescence signals by Quantitative Nuclease Protection Assay (qNPA) technology.Data from the assay component CLD_SLCO1B1_24hr was analyzed at the endpoint, CLD_SLCO1B1_24hr, in the positive analysis fitting direction relative to DMSO as the negative control and baseline of activity. Using a type of inducible reporter, gain-of-signal activity can be used to understand changes in the reporter gene as they relate to the gene SLCO1B1. Furthermore, this assay endpoint can be referred to as a primary readout. To generalize the intended target to other relatable targets, this assay endpoint is annotated to the transporter intended target family, where subfamily is organic anion transporter.
# Human hepatocyte cultures were treated daily for two consecutive days with fresh dosing solutions containing appropriate concentrations of the 320 ToxCast chemicals (chemical identities were blinded to CellzDirect and other ToxCast collaborators), vehicle control (0.2% DMSO), and positive control inducers as summarized in Table 1. Due to the large number of treatment groups and chemicals examined, the ToxCast chemicals were divided into two groups (spanning two independent cultures of hepatocytes from separate donor preparations (Hu778: ToxCast plates 1 and 2; Hu776: ToxCast plates 3 and 4). Each preparation of human hepatocyte cultures was treated with respective vehicle control, medium only control, set of six positive controls/reference chemicals for the five hepatic receptor pathways, and a subset of eight of the ToxCast chemicals (indoxacarb, pyrithiobac-sodium, norflurazon, cyhalofop-butyl, methomyl, thiram, acetochlor, and propiconazole). These replicate data, coupled with internal replicates designed within the blinded ToxCast chemical library, provided additional data to evaluate interindividual differences between hepatocyte preparations and their potential impact on chemical profiles.Cell morphology and integrity were evaluated using phase-contrast microscopy as an indicator of hepatocyte cell health (Tyson & Green, 1987). Cultures for each treatment group (i.e., media, vehicle [0.2% DMSO], positive control inducers [multiple concentrations], and the ToxCast chemicals [multiple concentrations]) were observed and cell morphology was assessed relative to vehicle control cultures at each harvest time point (0, 6, 24, or 48 h). […] Images were evaluated at the conclusion of the study to assess changes in cell integrity and account for the effects of chemical exposure on uncharacteristic changes in concentration-dependent gene expression profiles. The results from these determinations of apparent cytotoxicity were annotated (yes/no) alongside the corresponding qNPA data for reference.At the conclusion of each treatment period, hepatocyte cultures (96-well) were washed with 1 volume of HBSS, lysed by addition of 25 ul ArrayPlate lysis buffer (HTG, Tucson, AZ), and 70 ul/well of Denaturation Oil, denatured by incubation at 95C for 10 min, and frozen at approximately -70C until analysis by nuclease protection assay (qNPA) (Roberts et al., 2007). For qNPA analysis, cell lysates were thawed at 50C for approximately 30 min, qNPA probes were added, and samples were incubated at 95C for 10 min to begin the detection process by denaturing the target RNA, dissociating the duplexes and secondary structure hybridization. At the conclusion of the hybridization period, S1 nuclease reagent was added to each sample to digest all nonprotected nucleotides at 50C for 60-90 min. […]
row,Compound,outcome
1,CC(COc1ccc(Oc2ccccc2)cc1)Oc1ccccn1 (centres undefined),inactive
2,CCCCSP(=O)(SCCCC)SCCCC,inactive
3,Nc1nc(N)nc(NC2CC2)n1,inactive
4,CN(C)NC(=O)CCC(=O)O,inactive
5,C=C(C)[C@H]1Cc2c(ccc3c2O[C@@H]2COc4cc(OC)c(OC)cc4[C@@H]2C3=O)O1,inactive
6,CC(=NC#N)N(C)Cc1ccc(Cl)nc1,inactive
7,COc1ccc(C(=CC(=O)N2CCOCC2)c2ccc(Cl)cc2)cc1OC,inactive
8,CCOC(=O)COc1cc(-c2nn(C)c(OC(F)F)c2Cl)c(F)cc1Cl,inactive
9,CCc1cnc(C2=NC(C)(C(C)C)C(=O)N2)c(C(=O)O)c1 (centres undefined),inactive
10,Cc1nn(-c2cc(NS(C)(=O)=O)c(Cl)cc2Cl)c(=O)n1C(F)F,inactive
11,CCCOc1nn(C(=O)NS(=O)(=O)c2ccccc2C(=O)OC)c(=O)n1C,inactive
12,COP(=O)(NC(C)=O)SC (centres undefined),inactive
13,CCOP(=S)(OCC)Oc1ccc2c(C)c(Cl)c(=O)oc2c1,inactive
14,CCCSP(=O)(OCC)Oc1ccc(Br)cc1Cl (centres undefined),inactive
15,CCOP(=O)(OCC)Oc1cc(C)nc(C(C)C)n1,inactive
16,CNC(=O)ON=C(C)SC,inactive
17,CCOC(=O)CC(SP(=O)(OC)OC)C(=O)OCC (centres undefined),inactive
18,CN1COCN(Cc2cnc(Cl)s2)C1=N[N+](=O)[O-],inactive
19,CN(C)C(=O)Nc1cccc(C(F)(F)F)c1,inactive
20,CC1(C(=O)Nc2ccc(O)c(Cl)c2Cl)CCCCC1,inactive

row,Compound,outcome
1,CC(C)[C@H](C(=O)O[C@H](C#N)c1cccc(Oc2ccccc2)c1)c1ccc(Cl)cc1,inactive
2,CC(C)=CC1C(C(=O)OCN2C(=O)C3=C(CCCC3)C2=O)C1(C)C (centres undefined),inactive
3,CCNc1nc(Cl)nc(NC(C)(C)C#N)n1,inactive
4,CN(C)[C@@H]1C(=O)C(C(N)=O)=C(O)[C@@]2(O)C(=O)C3=C(O)c4c(O)cccc4[C@@](C)(O)[C@H]3[C@H](O)[C@@H]12,inactive
5,CCOP(=S)(OCC)OC(Cl)C(Cl)(Cl)Cl (centres undefined),inactive
6,CNC(=O)ON=C(SC)C(=O)N(C)C,inactive
7,CCc1cccc(CC)c1N(COC)C(=O)CCl,inactive
8,O=C(O)c1cc(Oc2ccc(C(F)(F)F)cc2Cl)ccc1[N+](=O)[O-],inactive
9,CSC1=N[C@@](C)(c2ccccc2)C(=O)N1Nc1ccccc1,inactive
10,C#CCC1=C(C)C(OC(=O)C2C(C=C(C)C)C2(C)C)CC1=O (centres undefined),inactive
11,S=C1NCCN1,inactive
12,CNC(=O)Oc1cccc2c1OC(C)(C)O2,inactive
13,COP(=O)(OC)C(O)C(Cl)(Cl)Cl (centres undefined),inactive
14,COc1cc(OC)nc(Sc2cccc(Cl)c2C(=O)O)n1,inactive
15,CCOP(=S)(OCC)SCCSCC,inactive
16,CCOP(=O)(SC(C)CC)N1CCSC1=O (centres undefined),inactive
17,COc1cccc(C(=O)NN(C(=O)c2cc(C)cc(C)c2)C(C)(C)C)c1C,inactive
18,O=c1ccc(=O)[nH][nH]1,inactive
19,CC(C1CC1)C(O)(Cn1cncn1)c1ccc(Cl)cc1 (centres undefined),inactive
